# Source: paper PMC7862700, “An all-to-all approach to the identification of sequence-specific readers for epigenetic DNA modifications on cytosine”
# Assays:
# Test in all cases: DAPPL (digital affinity profiling via proximity ligation, sequencing); 10 mM Tris-HCl pH 7.5, 50 mM NaCl, 1 mM DTT, 4% glycerol, room temperature, 30 min; GST-TFs on glutathione beads, 16-mer random dsDNA library, 0.1% formaldehyde crosslink after washing; high values mean tight binding
# FLI1 = target: T1, FLI1 (Homo sapiens, UniProt Q01543 1-452); details: protein: recombinant; tags: N-terminal GST; dsDNA, one strand shown
# T1 sequence: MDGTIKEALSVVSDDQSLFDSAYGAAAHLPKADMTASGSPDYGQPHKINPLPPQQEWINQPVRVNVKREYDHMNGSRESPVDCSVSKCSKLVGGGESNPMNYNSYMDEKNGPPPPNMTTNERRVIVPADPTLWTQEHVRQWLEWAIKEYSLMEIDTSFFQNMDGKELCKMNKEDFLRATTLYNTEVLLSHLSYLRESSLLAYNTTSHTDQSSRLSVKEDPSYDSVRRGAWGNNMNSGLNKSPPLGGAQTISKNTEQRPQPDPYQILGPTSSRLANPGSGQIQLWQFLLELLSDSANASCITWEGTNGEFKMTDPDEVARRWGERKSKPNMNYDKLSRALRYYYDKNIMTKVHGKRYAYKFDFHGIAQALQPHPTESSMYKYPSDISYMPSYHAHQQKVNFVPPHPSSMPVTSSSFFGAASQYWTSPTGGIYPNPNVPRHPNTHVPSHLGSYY
# Outline: (§1)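 Each value of binding signal is a hexamer's read frequency for a factor divided by the same hexamer's frequency in the tag-only sample. Barcoded, bead-captured GST fusions of human transcription factors made in yeast were pooled with that sample and incubated with 200 nmole of a random double-stranded 16-mer DNA library in Tris/NaCl/DTT/glycerol buffer at room temperature for 30 min. Washing, 0.1% formaldehyde crosslinking, proximity ligation, PCR and Illumina NextSeq500 sequencing followed.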
# ELK1 = target: T2, ELK1 (Homo sapiens, UniProt P19419 1-428); details: protein: recombinant; tags: N-terminal GST; dsDNA, one strand shown
# T2 sequence: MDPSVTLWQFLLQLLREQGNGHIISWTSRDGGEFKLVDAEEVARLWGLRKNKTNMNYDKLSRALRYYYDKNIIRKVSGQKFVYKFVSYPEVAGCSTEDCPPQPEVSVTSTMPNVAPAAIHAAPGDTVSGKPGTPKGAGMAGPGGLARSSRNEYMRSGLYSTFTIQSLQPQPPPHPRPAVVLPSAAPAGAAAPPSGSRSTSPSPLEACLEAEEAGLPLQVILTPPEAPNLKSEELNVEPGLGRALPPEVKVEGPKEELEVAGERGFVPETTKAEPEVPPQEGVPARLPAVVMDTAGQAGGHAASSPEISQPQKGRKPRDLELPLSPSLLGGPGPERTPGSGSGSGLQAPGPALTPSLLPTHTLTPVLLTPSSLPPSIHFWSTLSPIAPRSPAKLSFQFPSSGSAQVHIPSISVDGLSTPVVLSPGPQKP
# Outline: as §1
# GABPA = target: T3, GABPA (Homo sapiens, UniProt Q06546 1-454); details: protein: recombinant; tags: N-terminal GST; dsDNA, one strand shown
# T3 sequence: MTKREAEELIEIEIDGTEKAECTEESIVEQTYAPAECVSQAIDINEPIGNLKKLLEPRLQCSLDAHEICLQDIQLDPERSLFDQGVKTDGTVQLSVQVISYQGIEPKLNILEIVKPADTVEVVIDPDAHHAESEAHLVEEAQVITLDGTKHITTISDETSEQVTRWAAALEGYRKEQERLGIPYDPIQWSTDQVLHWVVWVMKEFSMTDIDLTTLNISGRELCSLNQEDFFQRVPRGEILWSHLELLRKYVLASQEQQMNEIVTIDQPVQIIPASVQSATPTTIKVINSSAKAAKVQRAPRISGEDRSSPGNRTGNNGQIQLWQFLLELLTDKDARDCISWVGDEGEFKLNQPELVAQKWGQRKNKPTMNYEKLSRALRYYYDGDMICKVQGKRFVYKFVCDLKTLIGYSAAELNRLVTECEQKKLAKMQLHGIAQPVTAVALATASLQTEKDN
# Outline: as §1
# ERG = target: T4, ERG (Homo sapiens, UniProt P11308 1-479); details: protein: recombinant; tags: N-terminal GST; dsDNA, one strand shown
# T4 sequence: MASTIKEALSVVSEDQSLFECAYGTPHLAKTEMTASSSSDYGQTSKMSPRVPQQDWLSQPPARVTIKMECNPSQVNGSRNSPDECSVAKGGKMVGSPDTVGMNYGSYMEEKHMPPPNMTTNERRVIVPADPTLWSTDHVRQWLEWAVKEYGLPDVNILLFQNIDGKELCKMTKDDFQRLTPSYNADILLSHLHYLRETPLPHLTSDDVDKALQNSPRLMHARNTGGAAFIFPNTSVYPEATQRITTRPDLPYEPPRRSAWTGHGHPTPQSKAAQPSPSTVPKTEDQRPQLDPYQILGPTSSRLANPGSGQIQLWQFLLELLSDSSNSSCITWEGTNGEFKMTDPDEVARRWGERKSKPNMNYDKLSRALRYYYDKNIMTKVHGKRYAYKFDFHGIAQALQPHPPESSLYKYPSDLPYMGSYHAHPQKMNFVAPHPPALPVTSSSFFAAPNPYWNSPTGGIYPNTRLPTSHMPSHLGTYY
# Outline: as §1
# ELF1 = ELF1 (Homo sapiens, UniProt P32519 1-619); details: protein: recombinant; tags: N-terminal GST; dsDNA, one strand shown
# Chain of ELF1 (P32519 whole entry): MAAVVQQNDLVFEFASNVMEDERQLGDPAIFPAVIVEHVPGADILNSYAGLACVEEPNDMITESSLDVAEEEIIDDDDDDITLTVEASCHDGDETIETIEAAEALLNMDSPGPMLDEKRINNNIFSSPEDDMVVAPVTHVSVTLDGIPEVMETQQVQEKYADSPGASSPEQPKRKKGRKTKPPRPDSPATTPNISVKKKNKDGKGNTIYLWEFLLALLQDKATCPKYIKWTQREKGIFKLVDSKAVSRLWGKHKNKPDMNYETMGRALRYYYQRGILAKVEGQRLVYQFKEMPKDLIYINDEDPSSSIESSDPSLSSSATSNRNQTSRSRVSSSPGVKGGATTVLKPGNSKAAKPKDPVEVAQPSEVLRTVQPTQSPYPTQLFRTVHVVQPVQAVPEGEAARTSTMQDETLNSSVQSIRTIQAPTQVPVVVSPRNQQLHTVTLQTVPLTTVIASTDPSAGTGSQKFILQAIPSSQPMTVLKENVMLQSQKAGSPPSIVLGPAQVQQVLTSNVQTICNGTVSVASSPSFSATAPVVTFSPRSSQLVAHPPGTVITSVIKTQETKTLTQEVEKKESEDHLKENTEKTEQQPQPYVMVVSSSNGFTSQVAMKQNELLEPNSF
# Outline: as §1
# EHF = target: T5, EHF (Homo sapiens, UniProt Q9NZC4 1-300); details: protein: recombinant; tags: N-terminal GST; dsDNA, one strand shown
# T5 sequence: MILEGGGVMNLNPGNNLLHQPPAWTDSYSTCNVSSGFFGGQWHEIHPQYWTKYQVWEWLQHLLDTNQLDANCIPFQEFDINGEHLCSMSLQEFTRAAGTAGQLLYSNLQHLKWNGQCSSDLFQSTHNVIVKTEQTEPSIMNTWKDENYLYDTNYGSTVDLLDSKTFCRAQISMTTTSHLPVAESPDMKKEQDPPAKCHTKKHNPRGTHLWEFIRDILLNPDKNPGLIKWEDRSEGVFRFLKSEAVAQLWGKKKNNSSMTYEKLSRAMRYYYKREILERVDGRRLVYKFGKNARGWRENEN
# Outline: as §1
# SPI1 = SPI1 (Homo sapiens, UniProt P17947 1-270); details: protein: recombinant; tags: N-terminal GST; dsDNA, one strand shown
# Outline: as §1
# SPIB = SPIB (Homo sapiens, UniProt Q01892 1-262); details: protein: recombinant; tags: N-terminal GST; dsDNA, one strand shown
# Chain of SPIB (Q01892 whole entry): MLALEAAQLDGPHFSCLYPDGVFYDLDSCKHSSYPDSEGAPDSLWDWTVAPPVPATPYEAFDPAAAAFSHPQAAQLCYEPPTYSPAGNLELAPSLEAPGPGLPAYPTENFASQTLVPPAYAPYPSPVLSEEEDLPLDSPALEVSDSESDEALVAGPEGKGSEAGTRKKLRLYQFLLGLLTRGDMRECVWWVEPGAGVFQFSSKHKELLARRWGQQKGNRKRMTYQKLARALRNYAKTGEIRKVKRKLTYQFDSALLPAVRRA
# Outline: as §1
# ELK3 = target: T6, ELK3 (Homo sapiens, UniProt P41970 1-407); details: protein: recombinant; tags: N-terminal GST; dsDNA, one strand shown
# T6 sequence: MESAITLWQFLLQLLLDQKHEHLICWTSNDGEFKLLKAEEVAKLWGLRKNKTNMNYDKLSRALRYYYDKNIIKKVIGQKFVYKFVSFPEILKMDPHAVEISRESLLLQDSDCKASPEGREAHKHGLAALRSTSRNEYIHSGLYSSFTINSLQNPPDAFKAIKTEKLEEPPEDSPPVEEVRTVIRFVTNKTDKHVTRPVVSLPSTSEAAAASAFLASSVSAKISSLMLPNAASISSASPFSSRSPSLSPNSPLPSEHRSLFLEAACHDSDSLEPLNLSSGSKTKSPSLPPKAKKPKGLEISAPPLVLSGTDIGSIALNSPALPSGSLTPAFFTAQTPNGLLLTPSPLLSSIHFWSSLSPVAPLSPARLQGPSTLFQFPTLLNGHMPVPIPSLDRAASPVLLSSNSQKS
# Outline: as §1
# FEV = target: T7, FEV (Homo sapiens, UniProt Q99581 1-238); details: protein: recombinant; tags: N-terminal GST; dsDNA, one strand shown
# T7 sequence: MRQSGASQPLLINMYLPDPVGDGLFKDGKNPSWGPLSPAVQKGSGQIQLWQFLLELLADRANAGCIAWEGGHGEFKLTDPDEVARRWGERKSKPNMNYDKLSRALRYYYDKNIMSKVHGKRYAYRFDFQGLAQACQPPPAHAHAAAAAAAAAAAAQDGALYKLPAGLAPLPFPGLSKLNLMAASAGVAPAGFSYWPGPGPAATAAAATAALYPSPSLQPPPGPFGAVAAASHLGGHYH
# Outline: as §1
# ETV5 = ETV5 (Homo sapiens, UniProt P41161 1-510); details: protein: recombinant; tags: N-terminal GST; dsDNA, one strand shown
# Chain of ETV5 (P41161 whole entry): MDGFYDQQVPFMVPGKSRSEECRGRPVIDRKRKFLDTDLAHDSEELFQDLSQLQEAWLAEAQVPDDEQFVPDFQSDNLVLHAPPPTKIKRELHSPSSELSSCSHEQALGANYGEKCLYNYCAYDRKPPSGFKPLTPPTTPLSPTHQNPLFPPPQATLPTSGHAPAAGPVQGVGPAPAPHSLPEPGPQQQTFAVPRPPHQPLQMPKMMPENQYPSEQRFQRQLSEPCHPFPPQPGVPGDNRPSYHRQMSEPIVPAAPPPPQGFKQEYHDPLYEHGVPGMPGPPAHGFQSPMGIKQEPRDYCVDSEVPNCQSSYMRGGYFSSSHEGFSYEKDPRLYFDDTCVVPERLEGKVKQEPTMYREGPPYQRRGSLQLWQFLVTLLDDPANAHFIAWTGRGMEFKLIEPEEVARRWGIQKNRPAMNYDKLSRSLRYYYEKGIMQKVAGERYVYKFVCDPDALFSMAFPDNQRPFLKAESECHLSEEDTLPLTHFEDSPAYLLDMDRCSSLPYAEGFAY
# Outline: as §1
# HSF1 = HSF1 (Homo sapiens, UniProt Q00613 1-529); details: protein: recombinant; tags: N-terminal GST; chain copies: 3; dsDNA, one strand shown
# Chain of HSF1 (Q00613 whole entry): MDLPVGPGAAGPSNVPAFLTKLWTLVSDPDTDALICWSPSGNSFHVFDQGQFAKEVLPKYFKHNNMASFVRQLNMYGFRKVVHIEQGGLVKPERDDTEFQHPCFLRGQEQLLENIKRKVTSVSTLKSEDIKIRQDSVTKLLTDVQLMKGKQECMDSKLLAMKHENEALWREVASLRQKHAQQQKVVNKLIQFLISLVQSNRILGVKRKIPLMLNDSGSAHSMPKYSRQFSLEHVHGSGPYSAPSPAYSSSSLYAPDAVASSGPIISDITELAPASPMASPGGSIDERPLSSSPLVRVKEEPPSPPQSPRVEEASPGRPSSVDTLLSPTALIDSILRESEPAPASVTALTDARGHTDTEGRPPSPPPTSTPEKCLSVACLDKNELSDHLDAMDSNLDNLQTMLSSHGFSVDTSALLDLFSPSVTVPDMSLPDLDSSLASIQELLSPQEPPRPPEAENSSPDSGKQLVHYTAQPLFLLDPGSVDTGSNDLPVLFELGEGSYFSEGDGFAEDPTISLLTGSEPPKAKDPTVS
# Outline: as §1
# SPIC = target: T8, SPIC (Homo sapiens, UniProt Q8N5J4 1-248); details: protein: recombinant; tags: N-terminal GST; dsDNA, one strand shown
# T8 sequence: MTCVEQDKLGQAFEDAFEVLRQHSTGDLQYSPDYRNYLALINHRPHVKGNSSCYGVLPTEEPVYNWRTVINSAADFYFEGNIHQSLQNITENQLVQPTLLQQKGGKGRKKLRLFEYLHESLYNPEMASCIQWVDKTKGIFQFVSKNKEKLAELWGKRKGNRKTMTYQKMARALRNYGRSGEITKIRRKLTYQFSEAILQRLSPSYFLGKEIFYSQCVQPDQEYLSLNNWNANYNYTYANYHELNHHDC
# Outline: as §1
# ELF4 = ELF4 (Homo sapiens, UniProt Q99607 1-663); details: protein: recombinant; tags: N-terminal GST; dsDNA, one strand shown
# Chain of ELF4 (Q99607 whole entry): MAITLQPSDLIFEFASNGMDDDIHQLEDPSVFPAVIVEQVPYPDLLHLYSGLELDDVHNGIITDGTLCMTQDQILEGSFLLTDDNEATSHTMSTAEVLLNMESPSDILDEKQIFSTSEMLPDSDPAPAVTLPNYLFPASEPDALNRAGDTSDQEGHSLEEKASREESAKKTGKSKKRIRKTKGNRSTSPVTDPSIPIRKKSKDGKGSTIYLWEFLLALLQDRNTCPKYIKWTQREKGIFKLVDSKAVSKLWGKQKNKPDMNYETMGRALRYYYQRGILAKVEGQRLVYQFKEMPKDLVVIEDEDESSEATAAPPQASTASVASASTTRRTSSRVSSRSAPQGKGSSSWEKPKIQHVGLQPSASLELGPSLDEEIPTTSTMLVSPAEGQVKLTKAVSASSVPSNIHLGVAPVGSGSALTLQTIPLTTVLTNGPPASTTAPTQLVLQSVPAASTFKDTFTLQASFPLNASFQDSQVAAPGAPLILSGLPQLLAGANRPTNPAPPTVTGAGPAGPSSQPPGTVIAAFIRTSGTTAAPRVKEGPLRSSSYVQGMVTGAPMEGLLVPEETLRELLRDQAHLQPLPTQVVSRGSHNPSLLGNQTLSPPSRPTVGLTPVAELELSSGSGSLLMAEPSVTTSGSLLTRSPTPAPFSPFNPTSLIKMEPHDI
# Outline: as §1
# ELK4 = target: T9, ELK4 (Homo sapiens, UniProt P28324-2 1-405); details: protein: recombinant; tags: N-terminal GST; dsDNA, one strand shown
# T9 sequence: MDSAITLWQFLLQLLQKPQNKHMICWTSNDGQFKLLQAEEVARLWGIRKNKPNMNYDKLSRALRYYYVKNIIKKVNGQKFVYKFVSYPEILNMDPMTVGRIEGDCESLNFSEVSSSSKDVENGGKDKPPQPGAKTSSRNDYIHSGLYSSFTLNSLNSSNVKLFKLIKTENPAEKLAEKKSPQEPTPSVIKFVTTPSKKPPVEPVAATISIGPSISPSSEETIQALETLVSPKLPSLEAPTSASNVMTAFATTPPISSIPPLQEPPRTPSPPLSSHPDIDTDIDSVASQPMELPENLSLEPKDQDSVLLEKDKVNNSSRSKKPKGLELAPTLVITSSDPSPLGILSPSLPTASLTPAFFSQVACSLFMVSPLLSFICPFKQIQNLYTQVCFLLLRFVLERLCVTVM
# Outline: as §1
# ETV2 = target: T10, ETV2 (Homo sapiens, UniProt O00321 1-342); details: protein: recombinant; tags: N-terminal GST; dsDNA, one strand shown
# T10 sequence: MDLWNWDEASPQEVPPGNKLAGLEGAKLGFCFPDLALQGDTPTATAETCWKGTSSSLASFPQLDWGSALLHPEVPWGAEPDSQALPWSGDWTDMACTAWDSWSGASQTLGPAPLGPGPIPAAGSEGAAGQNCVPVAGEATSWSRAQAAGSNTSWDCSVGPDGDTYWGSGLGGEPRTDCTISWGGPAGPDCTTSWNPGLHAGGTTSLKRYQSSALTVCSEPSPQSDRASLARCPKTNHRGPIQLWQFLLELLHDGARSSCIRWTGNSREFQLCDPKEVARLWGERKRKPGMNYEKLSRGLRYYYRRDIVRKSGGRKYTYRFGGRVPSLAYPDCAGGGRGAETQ
# Outline: as §1
# ELF3 = target: T11, ELF3 (Homo sapiens, UniProt P78545 1-371); details: protein: recombinant; tags: N-terminal GST; dsDNA, one strand shown
# T11 sequence: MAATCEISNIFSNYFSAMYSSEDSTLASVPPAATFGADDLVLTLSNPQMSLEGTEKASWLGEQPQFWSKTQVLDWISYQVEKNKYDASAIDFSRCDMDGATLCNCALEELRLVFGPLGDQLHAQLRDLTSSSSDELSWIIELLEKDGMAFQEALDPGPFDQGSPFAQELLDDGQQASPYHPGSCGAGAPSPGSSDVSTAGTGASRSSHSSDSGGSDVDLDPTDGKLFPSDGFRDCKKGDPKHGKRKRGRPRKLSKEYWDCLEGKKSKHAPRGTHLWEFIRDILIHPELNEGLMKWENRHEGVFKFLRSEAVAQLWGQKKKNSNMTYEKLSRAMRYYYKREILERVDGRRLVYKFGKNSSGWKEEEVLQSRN
# Outline: as §1
# CRX = CRX (Homo sapiens, UniProt O43186 1-299); details: protein: recombinant; tags: N-terminal GST; dsDNA, one strand shown
# Chain of CRX (O43186 whole entry): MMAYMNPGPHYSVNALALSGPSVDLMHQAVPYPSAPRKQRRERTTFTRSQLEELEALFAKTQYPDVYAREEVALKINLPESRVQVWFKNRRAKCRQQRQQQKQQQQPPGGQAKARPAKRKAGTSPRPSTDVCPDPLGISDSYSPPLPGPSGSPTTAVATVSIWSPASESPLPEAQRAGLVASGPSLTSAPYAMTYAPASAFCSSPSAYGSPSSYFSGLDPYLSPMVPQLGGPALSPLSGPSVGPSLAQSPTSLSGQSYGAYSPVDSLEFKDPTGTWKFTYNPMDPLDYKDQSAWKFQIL
# Outline: as §1
# ETV1 = ETV1 (Homo sapiens, UniProt P50549 1-477); details: protein: recombinant; tags: N-terminal GST; dsDNA, one strand shown
# Chain of ETV1 (P50549 whole entry): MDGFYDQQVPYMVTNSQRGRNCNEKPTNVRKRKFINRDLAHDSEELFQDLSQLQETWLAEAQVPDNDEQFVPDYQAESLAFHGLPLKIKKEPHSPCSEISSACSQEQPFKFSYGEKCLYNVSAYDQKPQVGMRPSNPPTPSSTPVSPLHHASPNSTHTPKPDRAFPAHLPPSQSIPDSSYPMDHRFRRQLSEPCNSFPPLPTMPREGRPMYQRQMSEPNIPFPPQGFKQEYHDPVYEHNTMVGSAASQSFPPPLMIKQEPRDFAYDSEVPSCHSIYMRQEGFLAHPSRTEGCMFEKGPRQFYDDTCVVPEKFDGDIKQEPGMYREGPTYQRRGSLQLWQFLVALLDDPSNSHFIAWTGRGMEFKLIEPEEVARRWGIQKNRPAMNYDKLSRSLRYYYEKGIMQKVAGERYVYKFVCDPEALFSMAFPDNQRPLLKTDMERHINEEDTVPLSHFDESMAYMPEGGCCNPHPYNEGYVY
# Outline: as §1
sequence,measurement,setting,value
ACTTAA,binding signal,FLI1,"1.17 fold enrichment (6-mer frequency, TF over GST control)"
same,binding signal,ELK1,"1.23 fold enrichment (6-mer frequency, TF over GST control)"
same,binding signal,GABPA,"1.22 fold enrichment (6-mer frequency, TF over GST control)"
same,binding signal,ERG,"1.11 fold enrichment (6-mer frequency, TF over GST control)"
same,binding signal,ELF1,"1.18 fold enrichment (6-mer frequency, TF over GST control)"
same,binding signal,EHF,"1.31 fold enrichment (6-mer frequency, TF over GST control)"
same,binding signal,SPI1,"1.24 fold enrichment (6-mer frequency, TF over GST control)"
same,binding signal,SPIB,"1.18 fold enrichment (6-mer frequency, TF over GST control)"
same,binding signal,ELK3,"1.24 fold enrichment (6-mer frequency, TF over GST control)"
same,binding signal,FEV,"1.15 fold enrichment (6-mer frequency, TF over GST control)"
same,binding signal,ETV5,"1.2 fold enrichment (6-mer frequency, TF over GST control)"
same,binding signal,HSF1,"1.67 fold enrichment (6-mer frequency, TF over GST control)"
same,binding signal,SPIC,"1.25 fold enrichment (6-mer frequency, TF over GST control)"
same,binding signal,ELF4,"1.19 fold enrichment (6-mer frequency, TF over GST control)"
same,binding signal,ELK4,"1.14 fold enrichment (6-mer frequency, TF over GST control)"
same,binding signal,ETV2,"1.16 fold enrichment (6-mer frequency, TF over GST control)"
same,binding signal,ELF3,"1.15 fold enrichment (6-mer frequency, TF over GST control)"
same,binding signal,CRX,"2.66 fold enrichment (6-mer frequency, TF over GST control)"
same,binding signal,ETV1,"1.25 fold enrichment (6-mer frequency, TF over GST control)"
